According to ChEMBL document CHEMBL1961873, “Compounds: GSK PKIS; Assays: Nanosyn kinase panel” (2012):

Experiments:
[1] = molecular target: Sphingosine kinase 1 (Homo sapiens) (UniProt Q9NYA1); settings: at 1 µM;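 note: mean SPHK1 inhibition value reported from the GSK PKIS kinase panel screen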
[2] = molecular target: T1, Sphingosine kinase 2 (Homo sapiens) (UniProt Q9NRA0); settings: at 0.1 µM
T1 sequence (whole entry): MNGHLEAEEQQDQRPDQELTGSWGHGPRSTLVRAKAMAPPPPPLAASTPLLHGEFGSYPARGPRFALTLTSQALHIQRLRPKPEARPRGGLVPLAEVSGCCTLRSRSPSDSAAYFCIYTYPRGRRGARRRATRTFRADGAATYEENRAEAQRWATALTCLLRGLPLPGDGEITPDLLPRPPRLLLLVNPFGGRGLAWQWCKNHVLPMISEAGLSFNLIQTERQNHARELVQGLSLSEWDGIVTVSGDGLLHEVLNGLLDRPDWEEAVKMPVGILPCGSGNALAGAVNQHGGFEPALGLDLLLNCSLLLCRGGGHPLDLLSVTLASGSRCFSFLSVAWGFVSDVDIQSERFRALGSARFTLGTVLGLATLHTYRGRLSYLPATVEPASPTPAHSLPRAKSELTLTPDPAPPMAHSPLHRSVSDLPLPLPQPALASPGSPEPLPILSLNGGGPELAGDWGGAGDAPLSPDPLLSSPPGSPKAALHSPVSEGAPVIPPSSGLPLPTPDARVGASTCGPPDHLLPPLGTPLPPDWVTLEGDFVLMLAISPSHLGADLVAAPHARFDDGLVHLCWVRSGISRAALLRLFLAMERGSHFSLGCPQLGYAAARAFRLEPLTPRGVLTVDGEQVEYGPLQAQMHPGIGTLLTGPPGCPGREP

[3] = molecular target: T1, Sphingosine kinase 2 (Homo sapiens); settings: at 1 µM
[4] = molecular target: Casein kinase II subunit alpha (Homo sapiens) (UniProt P68400); settings: at 0.1 µM
Chain of Casein kinase II subunit alpha (Homo sapiens) (P68400 whole entry, looked up): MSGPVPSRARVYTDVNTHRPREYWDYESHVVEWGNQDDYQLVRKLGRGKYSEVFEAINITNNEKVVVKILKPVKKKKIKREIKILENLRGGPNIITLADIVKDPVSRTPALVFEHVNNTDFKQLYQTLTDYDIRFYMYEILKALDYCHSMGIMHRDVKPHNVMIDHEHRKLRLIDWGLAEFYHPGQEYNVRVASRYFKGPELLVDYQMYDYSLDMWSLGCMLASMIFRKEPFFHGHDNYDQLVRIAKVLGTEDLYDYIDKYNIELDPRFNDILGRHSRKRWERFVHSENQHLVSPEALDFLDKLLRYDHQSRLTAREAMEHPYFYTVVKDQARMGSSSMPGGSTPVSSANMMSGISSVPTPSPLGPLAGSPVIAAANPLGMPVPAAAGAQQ

[5] = molecular target: Casein kinase II subunit alpha (Homo sapiens) (UniProt P68400); settings: at 1 µM
[6] = molecular target: T2, Inhibitor of nuclear factor kappa-B kinase subunit alpha (Homo sapiens) (UniProt O15111); settings: at 0.1 µM
T2 sequence (whole entry): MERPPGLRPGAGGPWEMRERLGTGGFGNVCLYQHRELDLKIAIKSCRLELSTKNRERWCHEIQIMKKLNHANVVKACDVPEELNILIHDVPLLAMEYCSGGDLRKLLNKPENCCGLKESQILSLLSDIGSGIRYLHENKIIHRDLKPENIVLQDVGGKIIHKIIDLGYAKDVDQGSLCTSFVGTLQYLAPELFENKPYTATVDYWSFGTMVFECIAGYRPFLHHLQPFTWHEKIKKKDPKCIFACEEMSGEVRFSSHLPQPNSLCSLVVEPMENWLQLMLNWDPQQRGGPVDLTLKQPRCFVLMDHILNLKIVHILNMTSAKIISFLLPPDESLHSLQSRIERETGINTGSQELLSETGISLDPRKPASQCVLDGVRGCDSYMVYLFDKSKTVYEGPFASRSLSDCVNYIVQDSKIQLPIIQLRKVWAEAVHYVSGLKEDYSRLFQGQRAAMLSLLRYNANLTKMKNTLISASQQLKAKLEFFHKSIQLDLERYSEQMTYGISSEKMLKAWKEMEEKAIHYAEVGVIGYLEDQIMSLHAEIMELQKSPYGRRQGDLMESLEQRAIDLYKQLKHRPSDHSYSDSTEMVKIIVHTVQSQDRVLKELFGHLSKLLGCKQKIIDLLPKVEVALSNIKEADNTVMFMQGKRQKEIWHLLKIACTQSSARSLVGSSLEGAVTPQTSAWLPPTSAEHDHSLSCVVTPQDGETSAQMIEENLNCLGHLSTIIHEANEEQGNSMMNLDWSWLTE

[7] = molecular target: T2, Inhibitor of nuclear factor kappa-B kinase subunit alpha (Homo sapiens); settings: at 1 µM
[8] = molecular target: T3, Inhibitor of nuclear factor kappa-B kinase subunit beta (Homo sapiens) (UniProt O14920); settings: at 0.1 µM
T3 sequence (whole entry): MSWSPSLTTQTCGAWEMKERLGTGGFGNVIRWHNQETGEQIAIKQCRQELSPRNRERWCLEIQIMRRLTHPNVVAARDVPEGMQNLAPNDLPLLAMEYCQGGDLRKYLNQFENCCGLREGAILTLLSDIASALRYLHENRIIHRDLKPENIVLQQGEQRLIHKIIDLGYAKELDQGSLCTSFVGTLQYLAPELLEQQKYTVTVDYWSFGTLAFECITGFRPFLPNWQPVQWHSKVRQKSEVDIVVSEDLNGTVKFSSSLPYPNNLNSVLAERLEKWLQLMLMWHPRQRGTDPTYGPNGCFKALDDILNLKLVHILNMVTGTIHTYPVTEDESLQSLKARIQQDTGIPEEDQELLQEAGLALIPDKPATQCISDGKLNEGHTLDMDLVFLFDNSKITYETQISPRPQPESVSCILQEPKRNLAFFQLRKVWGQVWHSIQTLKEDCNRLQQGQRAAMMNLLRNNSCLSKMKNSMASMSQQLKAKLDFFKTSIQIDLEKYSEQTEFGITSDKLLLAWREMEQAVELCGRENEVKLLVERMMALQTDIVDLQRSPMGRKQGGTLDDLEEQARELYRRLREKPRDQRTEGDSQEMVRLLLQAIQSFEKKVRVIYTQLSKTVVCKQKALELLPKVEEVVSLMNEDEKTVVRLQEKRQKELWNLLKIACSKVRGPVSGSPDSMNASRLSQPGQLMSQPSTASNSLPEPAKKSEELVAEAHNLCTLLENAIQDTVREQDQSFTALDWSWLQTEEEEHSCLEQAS

[9] = molecular target: T3, Inhibitor of nuclear factor kappa-B kinase subunit beta (Homo sapiens); settings: at 1 µM
[10] = molecular target: T4, Inhibitor of nuclear factor kappa-B kinase subunit epsilon (Homo sapiens) (UniProt Q14164); settings: at 0.1 µM
T4 sequence (whole entry): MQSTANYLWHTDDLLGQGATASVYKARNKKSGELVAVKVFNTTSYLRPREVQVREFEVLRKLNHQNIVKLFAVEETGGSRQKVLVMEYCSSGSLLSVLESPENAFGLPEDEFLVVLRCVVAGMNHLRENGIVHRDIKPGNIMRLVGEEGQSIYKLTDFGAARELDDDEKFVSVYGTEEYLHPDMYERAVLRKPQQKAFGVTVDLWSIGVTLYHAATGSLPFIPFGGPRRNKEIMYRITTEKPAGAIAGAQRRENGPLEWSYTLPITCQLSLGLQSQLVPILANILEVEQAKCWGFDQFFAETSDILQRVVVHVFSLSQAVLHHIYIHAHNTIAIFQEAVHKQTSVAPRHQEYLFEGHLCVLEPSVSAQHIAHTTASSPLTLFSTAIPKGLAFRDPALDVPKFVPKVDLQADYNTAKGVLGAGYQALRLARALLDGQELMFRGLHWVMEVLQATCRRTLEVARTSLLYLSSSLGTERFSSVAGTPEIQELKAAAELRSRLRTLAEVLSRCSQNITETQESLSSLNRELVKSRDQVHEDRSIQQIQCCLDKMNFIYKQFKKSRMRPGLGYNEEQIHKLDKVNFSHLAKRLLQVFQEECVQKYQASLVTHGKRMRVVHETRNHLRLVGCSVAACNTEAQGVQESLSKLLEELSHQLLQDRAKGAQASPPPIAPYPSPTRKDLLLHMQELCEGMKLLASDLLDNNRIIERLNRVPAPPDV

[11] = molecular target: T4, Inhibitor of nuclear factor kappa-B kinase subunit epsilon (Homo sapiens); settings: at 1 µM
[12] = molecular target: T5, Serine/threonine-protein kinase Nek1 (Homo sapiens) (UniProt Q96PY6); settings: at 0.1 µM
T5 sequence (whole entry): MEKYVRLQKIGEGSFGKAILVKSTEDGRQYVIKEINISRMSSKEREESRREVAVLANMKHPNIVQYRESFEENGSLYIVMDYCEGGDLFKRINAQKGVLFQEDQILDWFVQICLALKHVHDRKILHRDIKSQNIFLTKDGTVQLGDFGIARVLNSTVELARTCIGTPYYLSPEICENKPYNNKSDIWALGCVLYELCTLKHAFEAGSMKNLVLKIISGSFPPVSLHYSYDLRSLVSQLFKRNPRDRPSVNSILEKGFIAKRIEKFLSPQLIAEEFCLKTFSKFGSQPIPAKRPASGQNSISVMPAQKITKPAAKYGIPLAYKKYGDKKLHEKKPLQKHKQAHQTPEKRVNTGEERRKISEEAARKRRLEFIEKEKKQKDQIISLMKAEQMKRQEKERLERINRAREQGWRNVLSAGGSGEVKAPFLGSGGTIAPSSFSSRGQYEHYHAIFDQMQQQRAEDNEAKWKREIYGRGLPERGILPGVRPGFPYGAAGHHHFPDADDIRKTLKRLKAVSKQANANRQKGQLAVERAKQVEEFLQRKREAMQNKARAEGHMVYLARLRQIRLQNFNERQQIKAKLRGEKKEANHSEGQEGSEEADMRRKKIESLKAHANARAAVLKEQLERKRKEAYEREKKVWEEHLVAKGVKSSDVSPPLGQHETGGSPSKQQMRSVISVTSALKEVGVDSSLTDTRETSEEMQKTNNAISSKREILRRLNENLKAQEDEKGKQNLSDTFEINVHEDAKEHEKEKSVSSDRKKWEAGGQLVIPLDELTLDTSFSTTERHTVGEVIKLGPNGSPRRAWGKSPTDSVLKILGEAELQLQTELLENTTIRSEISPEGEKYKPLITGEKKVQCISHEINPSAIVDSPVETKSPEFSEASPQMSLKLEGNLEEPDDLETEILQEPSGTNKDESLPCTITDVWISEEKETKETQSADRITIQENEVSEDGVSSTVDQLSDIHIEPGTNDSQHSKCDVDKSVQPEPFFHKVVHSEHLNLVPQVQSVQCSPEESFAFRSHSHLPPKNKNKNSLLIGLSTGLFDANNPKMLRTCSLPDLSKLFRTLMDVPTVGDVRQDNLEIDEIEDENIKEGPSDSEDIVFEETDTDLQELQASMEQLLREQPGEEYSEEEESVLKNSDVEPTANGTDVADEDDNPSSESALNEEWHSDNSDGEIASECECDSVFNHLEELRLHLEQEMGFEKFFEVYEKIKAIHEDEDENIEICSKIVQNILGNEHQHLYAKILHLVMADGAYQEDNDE

[13] = molecular target: T5, Serine/threonine-protein kinase Nek1 (Homo sapiens); settings: at 1 µM
[14] = molecular target: T6, Serine/threonine-protein kinase Nek2 (Homo sapiens) (UniProt P51955); settings: at 0.1 µM
T6 sequence (whole entry): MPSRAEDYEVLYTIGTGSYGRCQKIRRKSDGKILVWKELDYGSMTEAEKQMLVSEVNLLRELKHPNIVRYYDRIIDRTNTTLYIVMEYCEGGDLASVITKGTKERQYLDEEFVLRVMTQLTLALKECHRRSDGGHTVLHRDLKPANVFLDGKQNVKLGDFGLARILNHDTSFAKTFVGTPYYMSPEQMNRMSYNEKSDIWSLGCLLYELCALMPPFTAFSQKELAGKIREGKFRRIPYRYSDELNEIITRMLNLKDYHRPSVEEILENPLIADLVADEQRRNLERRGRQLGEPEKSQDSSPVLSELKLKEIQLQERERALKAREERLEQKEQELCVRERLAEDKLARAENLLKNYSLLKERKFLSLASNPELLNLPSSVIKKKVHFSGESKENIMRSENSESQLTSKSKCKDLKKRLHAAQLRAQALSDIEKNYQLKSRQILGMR

[15] = molecular target: T6, Serine/threonine-protein kinase Nek2 (Homo sapiens); settings: at 1 µM
[16] = molecular target: Serine/threonine-protein kinase Nek6 (Homo sapiens) (UniProt Q9HC98); settings: at 0.1 µM
Chain of Serine/threonine-protein kinase Nek6 (Homo sapiens) (Q9HC98 whole entry): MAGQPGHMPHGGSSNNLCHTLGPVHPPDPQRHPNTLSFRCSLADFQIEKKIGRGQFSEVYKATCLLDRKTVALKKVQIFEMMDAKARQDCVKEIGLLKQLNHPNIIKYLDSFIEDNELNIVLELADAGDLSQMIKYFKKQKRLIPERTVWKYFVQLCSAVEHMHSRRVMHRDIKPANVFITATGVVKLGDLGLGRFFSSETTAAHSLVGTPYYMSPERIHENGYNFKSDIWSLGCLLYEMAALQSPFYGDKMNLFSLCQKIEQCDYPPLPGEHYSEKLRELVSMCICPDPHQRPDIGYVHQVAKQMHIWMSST

[17] = molecular target: Serine/threonine-protein kinase Nek6 (Homo sapiens) (UniProt Q9HC98); settings: at 1 µM
[18] = molecular target: Serine/threonine-protein kinase Nek7 (Homo sapiens) (UniProt Q8TDX7); settings: at 0.1 µM
Chain of Serine/threonine-protein kinase Nek7 (Homo sapiens) (Q8TDX7 whole entry, looked up): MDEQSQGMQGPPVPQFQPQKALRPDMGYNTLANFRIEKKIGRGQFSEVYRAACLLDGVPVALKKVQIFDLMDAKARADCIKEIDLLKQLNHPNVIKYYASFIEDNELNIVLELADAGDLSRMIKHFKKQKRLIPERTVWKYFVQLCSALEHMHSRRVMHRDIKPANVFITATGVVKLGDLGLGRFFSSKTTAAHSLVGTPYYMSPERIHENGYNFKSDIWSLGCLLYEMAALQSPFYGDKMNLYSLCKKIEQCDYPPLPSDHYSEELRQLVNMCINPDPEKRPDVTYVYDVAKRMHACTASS

[19] = molecular target: Serine/threonine-protein kinase Nek7 (Homo sapiens) (UniProt Q8TDX7); settings: at 1 µM
[20] = molecular target: T7, Serine/threonine-protein kinase Nek9 (Homo sapiens) (UniProt Q8TD19); settings: at 0.1 µM;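 note: reported value is the mean percent inhibition of NEK9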
T7 sequence (whole entry): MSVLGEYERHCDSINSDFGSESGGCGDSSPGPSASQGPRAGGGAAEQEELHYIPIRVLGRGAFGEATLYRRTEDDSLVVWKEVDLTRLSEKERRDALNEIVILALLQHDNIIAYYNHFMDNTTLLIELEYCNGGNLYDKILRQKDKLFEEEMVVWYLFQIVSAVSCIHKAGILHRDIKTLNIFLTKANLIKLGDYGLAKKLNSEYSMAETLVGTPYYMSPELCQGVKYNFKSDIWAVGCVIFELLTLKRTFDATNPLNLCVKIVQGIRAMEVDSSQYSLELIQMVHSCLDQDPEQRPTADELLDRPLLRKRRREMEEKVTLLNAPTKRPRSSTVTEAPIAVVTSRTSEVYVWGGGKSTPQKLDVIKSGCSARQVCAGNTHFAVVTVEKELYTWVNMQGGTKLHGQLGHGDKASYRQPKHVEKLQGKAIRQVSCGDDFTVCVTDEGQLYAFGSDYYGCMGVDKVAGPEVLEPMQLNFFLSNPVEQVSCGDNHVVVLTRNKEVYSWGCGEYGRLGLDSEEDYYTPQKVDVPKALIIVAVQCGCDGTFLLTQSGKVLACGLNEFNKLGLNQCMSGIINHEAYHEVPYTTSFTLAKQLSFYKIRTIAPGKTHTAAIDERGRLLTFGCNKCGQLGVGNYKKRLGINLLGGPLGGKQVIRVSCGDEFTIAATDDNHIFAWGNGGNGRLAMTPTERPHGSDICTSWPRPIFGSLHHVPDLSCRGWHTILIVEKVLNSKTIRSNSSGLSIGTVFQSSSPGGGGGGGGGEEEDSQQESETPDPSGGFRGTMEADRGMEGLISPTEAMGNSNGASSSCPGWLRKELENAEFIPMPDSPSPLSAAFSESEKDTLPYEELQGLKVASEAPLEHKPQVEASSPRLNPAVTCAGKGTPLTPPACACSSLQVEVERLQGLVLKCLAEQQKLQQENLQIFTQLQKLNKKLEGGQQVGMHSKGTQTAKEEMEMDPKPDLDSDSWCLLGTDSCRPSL

Chain of Sphingosine kinase 1 (Homo sapiens) (Q9NYA1 whole entry): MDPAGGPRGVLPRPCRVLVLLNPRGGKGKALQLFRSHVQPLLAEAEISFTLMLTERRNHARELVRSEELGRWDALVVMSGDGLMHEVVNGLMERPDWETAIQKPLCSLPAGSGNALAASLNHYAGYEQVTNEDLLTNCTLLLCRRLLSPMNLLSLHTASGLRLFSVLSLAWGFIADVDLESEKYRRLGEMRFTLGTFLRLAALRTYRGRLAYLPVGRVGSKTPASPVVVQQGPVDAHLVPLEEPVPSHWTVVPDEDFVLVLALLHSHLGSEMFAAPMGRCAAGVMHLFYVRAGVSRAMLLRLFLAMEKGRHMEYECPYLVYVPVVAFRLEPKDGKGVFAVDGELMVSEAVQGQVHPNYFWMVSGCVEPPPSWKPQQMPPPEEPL

`Cc1nnc(-c2ccc(C)c(-c3ccc(C(=O)Nc4cccc(C#N)c4)cc3)c2)o1` gave an inhibition [1] of 0%, an inhibition [2] of 0% and an inhibition [3] of 1.55%. It also gave an inhibition [4] of 1.51%, an inhibition [5] of 6.5% and an inhibition [6] of 7.7%. The inhibition [7] was 4%, the inhibition [8] was 3.09% and the inhibition [9] was 8.71%. The inhibition [10] was 3.28%, the inhibition [11] was 6.02% and the inhibition [12] was 1.56%. The inhibition [13] was 4.44%, the inhibition [14] was 3.25% and the inhibition [15] was 2.64%. It also gave an inhibition [16] of 1.65%, an inhibition [17] of 0.35% and an inhibition [18] of 3.44%. It also gave an inhibition [19] of 3.07% and an inhibition [20] of 5.36%.
